Assay [1] is described as follows: ATG_XTT_Cytotoxicity: Cytotoxicity Assessment in the Attagene TRANS-FACTORIAL HepG2 Assay (AID 2283584).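 On AC50: XTT signal for cell number as viability in transfected HepG2 cells; cells exposed to compound for 24 h before reading; active means loss of viability signal versus DMSO baseline.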 The method, boiled down: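 24 h chemical exposure of reporter-transfected HepG2; XTT signal loss vs DMSO indicates cytotoxicity.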
Read-out in assay [2]: X-box binding protein 1 (XBP1), XBP1 (gene 7494)
The experiment in a line: LTEA_HepaRG_XBP1: Life Technologies and Expression Analysis (LTEA) Assay for X-box binding protein 1 (XBP1) using HepaRG (AID 2283540; active means hit-call score of the fitted dose curve at least 0.9, where 1 is the maximum; inactive means score below 0.9). To be noted: mRNA level, 48 h; actives raise or lower the signal. An outline of the steps:
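Eight concentrations (half-log, highest 100 uM, 0.5% DMSO) tested in duplicate on HepaRG cells over 48 h in serum-free induction medium; qRT-PCR of XBP1 normalised to ACTB, GAPDH, POLR2A.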

Assay [3] in a line: Tanguay_ZF_120hpf_MORT_legacy: (Legacy) Oregon State University Tanguay Lab 120 Hour Post-fertilization zebrafish Assay for Mortality (AID 2283633).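 On AC50: fitted as increase in binary mortality versus DMSO negative control.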 An outline of the steps: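 Single dechorionated Tropical 5D embryos were held with test chemical (0.64% DMSO final) from 6 to 120 hpf at 28C under foil. Deaths at 24 or 120 hpf were recorded as binary calls, analysed for increase over DMSO controls.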

The nature of assay [4]: Tanguay_ZF_120hpf_AXIS_legacy: (Legacy) Oregon State University Tanguay Lab 120 Hour Post-fertilization zebrafish Assay for Body Axis Malformation (AID 2283635).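 On AC50: potency for an increased fraction of larvae scored with body axis malformation.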 An outline of the steps: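 Each dechorionated embryo was exposed alone from 6 hpf, with DMSO at 0.64% (vol/vol) and trimethyltin chloride 5 uM as positive control. Axis malformation was recorded at 120 hpf unless the embryo had died.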

Assay [5] in a line: Tanguay_ZF_120hpf_SNOU_legacy: (Legacy) Oregon State University Tanguay Lab 120 Hour Post-fertilization zebrafish Assay for Snout Malformation (AID 2283637). An outline of the steps: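 Binary brightfield scoring of snout malformation at 120 hpf. Dechorionated 5D wild-type embryos, one per well, static exposure from 6 hpf at 28C, sealed and dark; final DMSO 0.64% (vol/vol), DMSO as baseline; 5uM trimethyltin chloride positive control.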

Assay [6] is described as follows: Tanguay_ZF_120hpf_OTIC_legacy: (Legacy) Oregon State University Tanguay Lab 120 Hour Post-fertilization zebrafish Assay for Otic Vesicle Malformation (AID 2283639). The method, boiled down:
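Brightfield scoring at 120 hpf, binary present/absent; DMSO negative control, 5uM trimethyltin chloride positive control. Static exposure at 28C, final DMSO 0.64% (vol/vol). Dead embryos not scored for malformation.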

Assay [7] is described as follows: Tanguay_ZF_120hpf_PE_legacy: (Legacy) Oregon State University Tanguay Lab 120 Hour Post-fertilization zebrafish Assay for Pericardial Edema (AID 2283640).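 On AC50: potency for increased incidence of pericardial edema versus DMSO baseline.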 An outline of the steps:
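Zebrafish larvae are exposed from early development to 120 hpf at 28C, with 0.64% DMSO final. Each surviving larva receives a yes/no pericardial edema call by brightfield imaging, analysed relative to the DMSO baseline.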

Assay [8] in a line: Tanguay_ZF_120hpf_BRAI_legacy: (Legacy) Oregon State University Tanguay Lab 120 Hour Post-fertilization zebrafish Assay for Brain Malformation (AID 2283641). An outline of the steps:
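Static exposure of staged wild-type embryos until 120 hpf, kept at 28C with light excluded and final DMSO of 0.64% (vol/vol). Presence or absence of brain malformation was noted under brightfield; mortality precluded scoring.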

The nature of assay [9]: Tanguay_ZF_120hpf_SOMI_legacy: (Legacy) Oregon State University Tanguay Lab 120 Hour Post-fertilization zebrafish Assay for Somite Malformation (AID 2283647). An outline of the steps: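 Somitogenesis defects are recorded as binary calls in whole larvae at 120 hpf after continuous static chemical exposure starting at 6 hpf in dechorionated 5D embryos. DMSO serves as negative control and baseline.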

A short description of assay [10]: Tanguay_ZF_120hpf_YSE_legacy: (Legacy) Oregon State University Tanguay Lab 120 Hour Post-fertilization zebrafish Assay for Yolk Sac Edema (AID 2283634).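 On AC50: actives raise the incidence of yolk sac edema above the DMSO baseline.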 An outline of the steps: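 Single dechorionated embryos were held in sealed plates at 28C with test chemical (0.64% DMSO final) from 6 hpf until 120 hpf. Edema of the yolk sac was then recorded as a binary endpoint; non-mortality endpoints were skipped for dead embryos.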

Assay [11] is described as follows: Tanguay_ZF_120hpf_EYE_legacy: (Legacy) Oregon State University Tanguay Lab 120 Hour Post-fertilization zebrafish Assay for Eye Malformation (AID 2283636).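 Further: binary presence or absence of eye malformation scored by brightfield in 120 hpf larvae.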 The method, boiled down: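 5D wild-type embryos, pronase-dechorionated at 4 hpf; static exposure 6–120 hpf, 28C, dark; DMSO 0.64% final; 5uM trimethyltin chloride positive control. Binary eye-defect scoring at 120 hpf; dead embryos not scored.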

Assay [12] is described as follows: Tanguay_ZF_120hpf_PFIN_legacy: (Legacy) Oregon State University Tanguay Lab 120 Hour Post-fertilization zebrafish Assay for Pectoral Fin Malformation (AID 2283648).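 Further: each larva judged yes or no for fin defect by brightfield with dead larvae skipped.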 The method, boiled down:
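Binary pectoral fin malformation call at 120 hpf by brightfield microscopy; 5D wild-type zebrafish, chorion removed at 4 hpf, one embryo per well from 6 hpf, static exposure at 28C; DMSO (0.64% final) as baseline.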

Where “and” joins values, the source holds several entries; their conditions need not be identical. Equal values may be shown once. Results filed as inconclusive are left out. Calls of active or inactive are those of the source. How the source made its calls, unless noted: active means hit-call score of the fitted dose curve at least 0.9, where 1 is the maximum; inconclusive means response in the unintended direction; inactive means score below 0.9.

Drawing on PubChem BioAssay (EPA / NIEHS), this text covers outcome and AC50 for 32 compounds.

On to `Cc1cc(Cl)ccc1N`, for which, in [1], the compound was called inactive.

As for `COc1ccc([N+](=O)[O-])cc1O`, the outcome in assay [1] was inactive.

With `CC(C)O.CC(C)O.OCCN(CCO)CCO.OCCN(CCO)CCO.[Ti]`, the compound was called inactive in assay [2], in assay [1], in assay [3], in assay [4], in assay [5] and in [6]. Moreover, the compound was classed as inactive in [7], in assay [8] and in assay [9].

As to `O=C(N[C@H]1CN2CCC1CC2)c1ccc2c(c1)OCCO2`, the compound was called inactive in assay [2], in assay [3], in assay [10], in assay [4], in [11] and in assay [5]. For the same compound, the outcome in assay [6], in assay [7], in assay [8], in [9] and in [12] was inactive.

Usually AC50 stands for the concentration at which the activity in the assay is half-maximal. As for `Oc1cc(Cl)c(Cl)cc1Cl`, the outcome in [2], in assay [1], in assay [10], in assay [4], in [11] and in [5] was inactive. In addition, the call in assay [6], in assay [7], in [8], in assay [9] and in [12] was inactive. The concentration at half-maximal activity (AC50) in assay [3] was 24.9 µM (active).

Regarding `O=C(O)C1(c2ccc3c(c2)OC[C@H](Cc2ccc(-c4ccccc4)cc2)[C@H]3O)CCCC1`, the outcome in [2], in assay [3], in assay [10], in assay [4], in [11] and in assay [5] was inactive. For the same compound, the result in [6], in assay [7], in assay [8] and in assay [9] was inactive.

As to `Clc1cccc(Cl)c1`, the result in assay [2], in [3], in assay [10], in [4], in assay [11] and in assay [5] was inactive. In addition, the compound was classed as inactive in assay [6], in assay [7], in assay [9] and in assay [12].

Take `BrCC(Br)c1ccccc1` (centres undefined): in assay [1], the outcome was inactive.

`Cc1ccc(CCl)cc1`: in [1], the compound was classed as inactive.

Turning to `Clc1cccc(Cl)c1Cl`, the compound was called inactive in assay [2], in [3], in [10], in [4], in assay [11] and in assay [5]. In addition, the call in assay [6], in assay [7], in [8], in assay [9] and in assay [12] was inactive.

On to `NNCCO`, for which the outcome in [1] was inactive.

For `N#Cc1cccnc1`, the compound was called inactive in [2], in assay [1], in assay [3], in [10], in [4] and in assay [11]. In addition, the compound was classed as inactive in [5], in assay [6], in assay [7], in assay [8], in assay [9] and in assay [12].

As for `Oc1c(Cl)cc(Cl)cc1Cl`, the compound was called inactive in assay [2], in assay [10], in assay [4], in assay [11], in [5] and in assay [6]. Further, the call in [7], in assay [9] and in [12] was inactive. Further, in assay [3], the half-maximal activity concentration (AC50) was 24.9 µM (active).

For the compound `c1cc[c]([Sb]([c]2ccccc2)[c]2ccccc2)cc1`, the compound was called inactive in assay [1].

For `CCCCC(CC)COC(=O)Cl` (centres undefined), the result in assay [1] was inactive.

`CCOP(=O)(OCC)SCCSCC`: the compound was classed as inactive in [1].

On to `CCCCCCCCCCCCOS(=O)(=O)O`, for which the call in assay [1] was inactive.

Consider `Cc1cc(C)cc(C)c1`, for which the compound was classed as inactive in assay [2], in assay [3], in assay [10], in [4], in assay [11] and in assay [5]. For the same compound, the outcome in assay [6], in [7], in assay [8] and in assay [12] was inactive.

`OCCN(CCO)CCO`: the call in assay [2], in assay [1], in assay [3], in assay [10], in assay [4] and in assay [11] was inactive. For the same compound, the outcome in assay [5], in assay [6], in assay [7], in [8], in assay [9] and in assay [12] was inactive.

Take `C=C(C)C(=O)OCCCCOC(=O)C(=C)C`: in assay [1], the compound was called inactive.

`Nc1ccc(N)cc1`: the result in [1] was inactive.

Regarding `CC(C)N(C(=O)CCl)c1ccccc1`, in [1], the half-maximal activity concentration (AC50) was 31.2 µM (active).

Take `Fc1cccc(Cl)c1CCl`: the result in assay [1] was inactive.

Take `ClCc1ccccc1CCl`: the compound was called inactive in assay [1].

Regarding `CN(C)C(=S)S`, the call in [2], in [1], in assay [3], in assay [11], in assay [5] and in [8] was inactive. Besides, the compound was classed as inactive in assay [9] and in assay [12]. Moreover, the AC50 in assay [10] is 8.26 µM (active); in [4] it was 946 nM (active); in assay [7] it was 3.42 µM (active).

Take `N#Cc1ccccc1N`: in assay [1], the outcome was inactive.

Take `[Cl][Sn]([c]1ccccc1)([c]1ccccc1)[c]1ccccc1`: in assay [1], the AC50 was 1.73 µM (active) and 986 nM (active).

`Brc1c(Br)c(Br)c(Oc2c(Br)c(Br)c(Br)c(Br)c2Br)c(Br)c1Br`: the compound was called inactive in assay [1].

Regarding `O=C(O)COc1cc(Cl)c(Cl)cc1Cl`, the result in assay [1] was inactive.

Take `CCCCCCCCCCCCc1cccc(S(=O)(=O)O)c1`: the compound was called inactive in assay [2], in assay [3], in assay [10], in assay [4], in [11] and in assay [6]. Besides, the outcome in [7], in [8], in [9] and in assay [12] was inactive. The AC50 in assay [1] was 139 µM (active).

Consider `OC(Cc1ccccc1Cl)(Cn1[nH]cnc1=S)C1(Cl)CC1` (centres undefined), for which the outcome in assay [1] was inactive.

On to `CC(C)(C)c1ccccc1O`, for which the compound was called inactive in assay [2], in assay [3], in assay [10], in assay [4], in assay [11] and in [5]. Further, the outcome in [6], in [7], in [8], in [9] and in [12] was inactive.
